Entries with a potency or affinity are not part of this list. The source made the active and inactive calls. The rule behind the calls is not given here.
The compounds below were run against Acyl-homoserine lactone acylase PvdQ (Pseudomonas aeruginosa (strain ATCC 15692 / DSM 22644 / CIP 104116 / JCM 14847 / LMG 12228 / 1C / PRS 101 / PAO1)) (UniProt Q9I194) (assay: P. aeruginosa PvdQ acylase inhibitors, dose response, biochemical, fluorescence, plate reader and imaging, cherry-picks (AID 493231;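 note: 0% = neutral control wells and -100% = reference inhibitor wells; more negative values mean stronger inhibition of the acylase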)). Conditions: purified PvdQ acylase, fluorogenic substrate; series mostly up to 10 µM; activity change, negative = inhibition: at the top concentration.
Chain of Acyl-homoserine lactone acylase PvdQ (Pseudomonas aeruginosa (strain ATCC 15692 / DSM 22644 / CIP 104116 / JCM 14847 / LMG 12228 / 1C / PRS 101 / PAO1)) (Q9I194 whole entry, looked up): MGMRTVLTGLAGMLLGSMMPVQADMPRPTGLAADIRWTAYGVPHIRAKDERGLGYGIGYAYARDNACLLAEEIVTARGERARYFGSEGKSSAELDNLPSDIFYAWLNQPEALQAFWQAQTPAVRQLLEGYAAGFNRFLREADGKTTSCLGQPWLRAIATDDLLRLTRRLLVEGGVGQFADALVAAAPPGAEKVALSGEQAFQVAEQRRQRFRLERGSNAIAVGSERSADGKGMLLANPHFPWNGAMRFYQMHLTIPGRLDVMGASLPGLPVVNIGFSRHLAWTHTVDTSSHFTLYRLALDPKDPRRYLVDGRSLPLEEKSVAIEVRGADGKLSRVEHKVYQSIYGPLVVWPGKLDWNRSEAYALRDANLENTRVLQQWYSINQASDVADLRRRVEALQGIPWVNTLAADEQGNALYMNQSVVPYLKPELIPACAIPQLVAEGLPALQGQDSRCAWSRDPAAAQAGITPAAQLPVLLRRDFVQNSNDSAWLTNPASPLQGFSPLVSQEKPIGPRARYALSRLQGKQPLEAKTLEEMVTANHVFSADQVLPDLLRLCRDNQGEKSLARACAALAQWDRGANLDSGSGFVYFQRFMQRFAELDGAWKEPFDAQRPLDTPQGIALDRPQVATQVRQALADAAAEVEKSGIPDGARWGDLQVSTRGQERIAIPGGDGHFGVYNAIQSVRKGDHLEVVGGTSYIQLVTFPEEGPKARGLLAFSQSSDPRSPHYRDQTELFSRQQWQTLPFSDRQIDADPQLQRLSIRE

Activity change, negative = inhibition, inactive:
Cc1cc(C)cc(NC(=O)C(OC(=O)c2cccs2)c2ccccc2)c1 (stereo unspecified) -99.4 unspecified
COc1ccccc1CNS(=O)(=O)CCNCCc1ccccc1 -100 unspecified
CN1C(=O)/C(=C/c2ccc(O)c([N+](=O)[O-])c2)N(C)C1=S 2.91 unspecified
N#C/C(=C\c1ccc([N+](=O)[O-])cc1)c1ccccn1 -1.17 unspecified
COc1ccc(Cl)cc1C(=O)Nc1ccc(N(C)C(C)=O)cc1 8.04 unspecified
N#C/C(=C\c1ccco1)c1nc2ccccc2s1 -5.66 unspecified
CNC(=S)N/N=C/c1cc(C)n(-c2ccc(Cl)c(Cl)c2)c1C 4.74 unspecified
CCOc1ccccc1-c1cc(-c2n[nH]c(=S)n2CC)c2ccccc2n1 3.92 unspecified
Cc1cc(/C=C2\Cc3ccccc3C2=O)c(C)n1-c1ccccc1 2 unspecified
COC(=O)C1CCN(C2CC(=O)N(c3cc(C)cc(C)c3)C2=O)CC1 (stereo unspecified) -1.56 unspecified
CCCN(c1nc(C)cc(OC)n1)S(=O)(=O)c1ccccc1 10.6 unspecified
O=C(/C=C/c1ccc(Br)cc1)c1ccco1 -12.8 unspecified
O=C1OC(Nc2ccc3c(c2)OCO3)c2ccccc21 (stereo unspecified) -6.13 unspecified
COc1ccccc1N(CC(O)Cn1ccnc1C)S(=O)(=O)c1ccccc1 (stereo unspecified) -1.57 unspecified
CCOC(=O)/C(C#N)=C/c1c(N2CCCCCC2)nc2ccccn2c1=O -0.405 unspecified
O=C(O)c1cccc(CN2C(=O)c3ccccc3C2=O)c1 5 unspecified
COc1ccc(C(=O)N/N=C/c2ccc(OC)c(CN3CCCc4ccccc43)c2)cc1 4.56 unspecified
O=c1[nH]c(C2CCN(S(=O)(=O)c3ccc(C(F)(F)F)cc3)CC2)nc2c1nnn2Cc1ccc(F)cc1 0.781 unspecified
Cc1cc(=O)n2nc(N3CCCC(C(=O)N4CCOCC4)C3)sc2n1 (stereo unspecified) -2.15 unspecified
CC(C)Cn1nc(C(=O)Nc2nnc(C3CC3)s2)c2ccccc2c1=O 0.75 unspecified
COc1ccc(OC2CCN(S(=O)(=O)c3ccc(OC)c(OC)c3)CC2)cc1 4.97 unspecified
CCN(c1ccc(NC(=O)CCNC(=O)c2ccco2)cc1)C(C)C -9.22 unspecified
COCCCNC(=O)CC1C[C@H](C(=O)N2CCCCC2)[C@@]2(CCc3ccccc3)c3[nH]c4ccc(OC)cc4c3CCN2C1=O (stereo partly specified) -1.87 unspecified
Clc1ccc2nc3c4ccccc4cnn3c2c1 -7.83 unspecified
Cc1cc(NCCCn2ccnc2)n2nc(-c3ccc(Cl)cc3)cc2n1 4.65 unspecified
O=C(CCc1ccccc1)Nc1ccc2c(c1)OCO2 -3.22 unspecified
Cc1ccc(-n2c(C)cn(C(=O)c3ccccc3)c2=S)cc1 8.55 unspecified
C=CCNC(=S)NNC(=O)C(CC(C)C)CC(C)O (stereo unspecified) 3.85 unspecified
CC(Sc1nnc(-c2ccccc2F)n1C)C(=O)NC1CCCCC1 (stereo unspecified) 1.43 unspecified
CN1C(=O)S/C(=C\c2ccc(-n3cncn3)cc2)C1=O -1.58 unspecified
CCn1c(Cc2ccccc2)nnc1SCC(=O)Nc1ccccc1 4.67 unspecified
Cc1ccccc1-c1cc(C(=O)NCc2cccs2)nn1CC1CC(c2cccc([N+](=O)[O-])c2)=NO1 (stereo unspecified) -2.87 unspecified
COc1ccc2cc(C)c3nnc(SCC(=O)Nc4cc(OC)c(OC)cc4C(=O)O)n3c2c1 12.9 unspecified
COc1ccccc1OCCC(=O)OCC(=O)c1c(N)n(C)c(=O)n(C)c1=O 6.02 unspecified
CCOC(=O)c1cc(-c2cccc([N+](=O)[O-])c2)on1 -8.55 unspecified
c1ccc2sc(-c3ccc4c(c3)OCO4)nc2c1 8.16 unspecified

— PubChem BioAssay AID493231 (Broad Institute, 2011)
